From PubChem BioAssay AID1745846 (National Center for Advancing Translational Sciences (NCATS), 2022)
The whole screen tested about 1,400 compounds, of which about 30 (2%) were called active. Inconclusive results (about 15%) are left out. Calls come from the whole dose curve; as a rule, active = well fitted inhibition curve with a large enough effect; inconclusive = small, poorly fitted or top-dose-only effect; inactive = flat fitted curve, though single readings scatter. The entries come from a sample that favours actives as a whole. Entries that show only a call come without a potency.

experiment: Firefly Luciferase Counterscreen for Inhibitors of ATXN expression; settings: luminescence; series mostly up to 57.5 µM
Excerpt: University of Utah School of Medicine, Salt Lake City, Utah
Spinocerebellar ataxia type 2 (SCA2) is a multisystem neurodegenerative disease caused by a dominantly acting mutation leading to expansion of a polyQ domain in the ataxin-2 protein (ATXN2). SCA2 patients develop progressive ataxia and later lose function in other neuronal systems. Prominent parkinsonian signs develop in some patients. Like many neurodegenerative disorders, no symptomatic or disease-modifying treatments are known.
The primary objective of the proposed research is to identify compounds inhibiting ATXN2 expression and to test them for efficacy in SCA2 mouse models. We have developed a cell-based assay paired with an in vivo mouse model using identical luciferase expression constructs. This approach takes advantage of an ATXN2-luciferase transgene, with the luciferase gene flanked by the upstream and downstream portions of the ATXN2 gene. Here we describe a 5-7 dose quantitative high thoroughput screen (qHTS) for compounds lowering ATXN2 expression. We screened the NIH Molecular Libraries Small Molecule Repository (MLSMR) and NCGC's mechanistically annotated (MIPE) and drug repurposing (NPC) collections of compounds for lowering expression of an ATXN2-luciferase reporter in HEK-293 cells. The assay is a multiplexed cell viability assay to ensure target reduction in the absence of cytotoxicity. Secondary qHTS assays included a CMV-luciferase reporter expressed in HEK-293 cells as well as a biochemical assay using recombinant luciferase to detect inhibitors of the reporter enzyme. Compounds that inhibit ATXN2 expression but is not cytotoxic were selected for confirmatory and secondary screens.
PROTOCOL TABLE (as described by Inglese J, Shamu CE and Guy RK. 2007)
SEQUENCE No. (e.g., 1, 2, 3, etc.); […] (e.g., Cells, Incubation, Reagent, etc.); VALUE; DESCRIPTION.
2; Compounds; 23 nL; Kalypsis pintool (Wako USA) equipped with a 1536-well pin head.
3; Enzyme; 1 uL; recombinant firefly luciferase (prepared in 50 mM Tris HCl pH7.5, 10 mM MgCl2, 0.05% BSA, 0.01% Tween20) at final concentration of 10 nM. Wells containing buffer only were used as control (set as 100% inhibition when normalizing data).
4; Incubation; 10 min; room temperature.
5; Detection; Luminescence; Viewlux plate reader (PerkinElmer).
NOTES (numbers refer to Sequence numbers above)
1. Luciferase substrate is added to 1536 well, Greiner white assay plate. Evaporation was prevented by covering assay plates with metal lids containing holes to allow gas diffusion.
2. Compounds were added in a dose response manner with the final concentrations of 57, 11.4, 2.28, 0.46, 0.091, 0.018, 0.0037 uM. Vehicle-only plates, with DMSO being pin-transferred to columns 5-48, were inserted uniformly at the beginning and the end of each library to monitor and record any shifts in assay performance.
3. Recombinant firefly luciferase (10 nM final concentration) is added to the assay plate.
5. End-point luminescence is then measured on the Viewlux (PerkinElmer) imager equipped with a clear emission filter using a 2 sec exposure.
Inglese J, Shamu CE and Guy RK, Reporting data from high throughput screening of small molecule libraries, Nature Chemical Biology, 2007, 3(8): 438-441. doi.org/10.1038/nchembio0807-438.
Potency is the fitted concentration of half-maximal effect.

SMILES	Potency
COc1cccc(/C=N/NC(=O)c2c(C)nc3ccc(Cl)cn23)c1O	inactive
CC(OC(=O)c1cc(Br)ccc1O)C(=O)Nc1ccc(S(=O)(=O)N2CCCC2)cc1 (stereo not drawn)	inactive
CN1CCN(c2cc(-c3cc(O)c4ncccc4c3)ccn2)CC1	inactive
CN(C)CCCN(C(=O)c1ccc(S(=O)(=O)N(C)Cc2ccccc2)cc1)c1nc2cc3c(cc2s1)OCO3	inactive
COc1ccc(NC(=O)c2cc(-c3cc(Cl)ccc3OC)n[nH]2)cc1OC	inactive
CC1(C)C(C=C(Cl)Cl)C1C(=O)Nc1ccc([N+](=O)[O-])cc1 (stereo not drawn)	inactive
COc1ccc(CC2C(=O)NC(C)C(=O)N(C)C3Cc4ccc(cc4)Oc4cc(ccc4O)CC(C(=O)NC(C)C(=O)NC(C)C(=O)N2C)N(C)C3=O)cc1 (stereo not drawn)	inactive
COc1ccc(S(=O)(=O)Nc2ccc(F)cc2)cc1N(C)S(=O)(=O)c1ccc(Cl)cc1	inactive
COc1ccc(-c2cnc3c(NC=O)cc(-c4ccccc4OC)cn23)cc1OC	inactive
CC(=O)Nc1ccc(N(CC(O)Cn2c3ccccc3c3ccccc32)S(=O)(=O)c2ccc(C)cc2)cc1 (stereo not drawn)	inactive
CN1CCC(N(C)S(=O)(=O)c2ccc(NC(=O)COc3ccc(Br)cc3Cl)cc2)CC1	inactive
Cc1cccc(C(=O)N/N=C2\CS(=O)(=O)N(C)c3ccsc32)c1	inactive
N=c1n(CCN2CCCCC2)c2ccccc2n1CC(O)c1ccc(Cl)c(Cl)c1 (stereo not drawn)	inactive
NC(Cc1ccc(C(F)(F)F)cc1)c1csc(Nc2ccc(C(=O)c3ccccc3)cc2)n1 (stereo not drawn)	inactive
Cc1ccc(OCCCC(=O)NNC(=O)c2ccccn2)cc1	inactive
COc1ccc2oc(/C=C/N(C)C)c(C(=O)c3ccc(Cl)cc3)c2c1	inactive
Cc1cccc(NC(=O)c2cc(-c3ccccn3)nc3ccccc23)c1C	inactive
CC(=O)Nc1ccc(CNc2nc(NC(C)C)nc3cc(-c4ccccc4)sc23)cc1	14.1 µM (active)
Cc1ccc(N=Nc2ccc(O)c3ncccc23)cc1	inactive
COc1cc(C(=O)NC(=S)NNC(=O)c2cnccn2)cc(OC)c1OC	inactive
COC(=O)Cc1ccc(NC(=S)N2CCN(c3cc(Cl)ccc3C)CC2)cc1	inactive

SMILES	Potency
COC(=O)c1c(NC(=O)c2ccc([N+](=O)[O-])o2)sc2c1CCN(C(C)C)C2	inactive
CC1(C(=O)Nc2cnc3ccccc3c2)CCN1C(=O)c1ccccc1CCc1ccccc1 (stereo not drawn)	inactive
Oc1ccc(N2CCN(c3ccnc4cc(Cl)ccc34)CC2)cc1	inactive
NC(Cc1ccccc1)c1csc(Nc2ccc(C(F)(F)F)cn2)n1 (stereo not drawn)	inactive
CC(=O)Oc1ccc(C23c4ccccc4C2(OC(C)=O)c2cc(OC(C)=O)ccc23)cc1 (stereo not drawn)	inactive
O=C(Nc1nc(-c2ccccn2)cs1)c1ccccc1-n1cnnn1	inactive
COc1ccccc1-c1cc(NC=O)c2ncc(-c3ccc(F)cc3)n2c1	inactive
CC(=NNc1nc2ccccc2o1)c1ncccn1	14.1 µM (active)
COc1ccc(CC(N)c2csc(NC(=O)c3cccc(OC(F)(F)F)c3)n2)cc1 (stereo not drawn)	inactive
COc1ccccc1N(CC(=O)N/N=C/c1c(O)ccc2ccccc12)S(C)(=O)=O	inactive
CCC(=O)NNC(=S)NC(=O)c1ccc(C)cc1	inactive
Cc1sc(NC(=O)c2cc(-c3ccc(Cl)cc3)nc3ccccc23)c(C(N)=O)c1C	25.1 µM (active)
COc1ccccc1Cc1c(-c2ccco2)nc2c(C)cc(Br)cn12	15.8 µM (active)
Oc1c(C(Nc2cccc(C(F)(F)F)c2)c2ccncc2)ccc2cccnc12 (stereo not drawn)	inactive
CCCC(NCC(O)COc1ccc(-c2ccccc2)cc1)c1ccccc1 (stereo not drawn)	inactive
COc1ccc(-c2oc3c(OC)c(OC)c(OC)c(O)c3c(=O)c2OC)cc1OC	inactive
Cc1c(C(=O)N2c3ccccc3Sc3ccccc32)cccc1[N+](=O)[O-]	inactive
CC(=O)Nc1cccc(-c2ccnc3c2CC(C)(C(=O)Nc2ccc(Cl)cc2)O3)c1 (stereo not drawn)	inactive
O=C(Nc1nc(-c2ccccn2)cs1)Nc1ccc(F)cc1F	25.1 µM (active)
CC(CCc1ccccc1)NC(=O)c1ccc(C(=O)NC(C)CCc2ccccc2)cc1 (stereo not drawn)	inactive
CC(C)Nc1nc(NCCOc2ccccc2)c2sccc2n1	inactive

SMILES	Potency
CC1CCCN(c2ncnc3c2cnn3-c2ccc(Cl)cc2)C1 (stereo not drawn)	0.0891 µM (active)
O=C(CCCN1C(=O)/C(=C/c2ccccc2Cl)SC1=S)NNC(=O)c1ccc(Cl)cc1Cl	inactive
COc1cccc(S(=O)(=O)NCc2ccc(C(=O)Nc3cccc(Cl)c3)cc2)c1	inactive
O=C(Nc1ccc(OC(F)(F)F)cc1)N1CCN(c2ccnc3cc(Cl)ccc23)CC1	inactive
O=[N+]([O-])c1ccc(NC(c2ccccc2)c2ccc3cccnc3c2O)cc1 (stereo not drawn)	inactive
Cc1cc2oc3cc(NCCC4CCCN4C)ccc3c(=O)c2cc1C (stereo not drawn)	10 µM (active)
COC(=O)c1sc(NC(=O)c2ccc(OC)cc2OC)nc1C	0.1 µM (active)
O=C(NC(Nc1ncc(S(=O)(=O)c2ccc([N+](=O)[O-])cc2)s1)(C(F)(F)F)C(F)(F)F)c1ccc(Cl)cc1	inactive
S=C(Nc1cc(Cl)ccc1Oc1ccccc1)N1CCN(c2ccccn2)CC1	inactive
COc1cc(/C=C(/C#N)C(=O)NCCc2c[nH]c3ccccc23)ccc1OCc1ccccc1F	inactive
Cc1cc(N/N=C/c2ccccc2[N+](=O)[O-])nc(-n2nc(C)cc2C)n1	inactive
O=C(CNC(=O)c1ccccc1F)N/N=C/c1cc(Br)ccc1OC(=O)/C=C/c1ccco1	inactive
COc1ccc(C(NC(=O)c2cccnc2)c2cc(Cl)c3cccnc3c2O)cc1OC (stereo not drawn)	inactive
COc1cccc(NC(=S)/C(=C(\[O-])c2cc(C)n(-c3ccccc3F)c2C)[n+]2ccc(N(C)C)cc2)c1	15.8 µM (active)
CC(C)[C@H](NC(=O)c1ccc(C(C)(C)C)cc1)C(=O)N1CCN(Cc2ccc3c(c2)OCO3)CC1	inactive
CC1(C(=O)NCc2ccccc2Br)CCN1C(=O)Cc1ccc(-c2ccccc2)cc1 (stereo not drawn)	inactive
COc1ccccc1/C=C/CN1CCCC(CO)(Cc2cccc(Cl)c2)C1 (stereo not drawn)	inactive
O=C(CNC(=O)c1ccccc1Br)N/N=C/c1ccccc1O	inactive
O=C(NNCc1ccccc1)c1ccccc1	10 µM (active)
Cc1ccc(C2CC(=O)Nc3c2ccc2ccccc32)cc1[N+](=O)[O-] (stereo not drawn)	inactive
Cn1c(CO)cnc1SCC(=O)c1ccc(Br)cc1	inactive
